TSHR antag: antagonists of human thyroid stimulating hormone receptor. P16473. activity change, negative = inhibition, % at 11.5 µM. 0.2% of 330,000 active. TSHR-expressing cells, TSH-stimulated cAMP HTRF, 2 h; active compounds read low. AID 504810;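 active = activity change below a set negative limit, meaning inhibition stronger than a set level, cut at about -70% in these data; inconclusive = activity change between two set negative limits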; note: % is set by controls: 0 for no effect and ±100 for the full control effect
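Inhibition of cAMP made by TSHR-expressing cells under TSH stimulation (4nM final, EC80; 2 h, 37 deg C) is quantified with a one-step lysis HTRF kit, anti-cAMP cryptate versus cAMP-d2.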
uPA generation: blocks generation of uPA at the cell surface; cell surface uPA generation assay, qHTS; Potency, µM (titrated, usually from 38.3 µM), without a hit: at the highest dose activity change, negative = inhibition, usual class: inhibitors; 0.31% of 330,000 active; AID 540303; active = well fitted inhibition curve with a large enough effect; inconclusive = small, poorly fitted or top-dose-only effect; inactive = no such curve, though single readings can be large or run the other way; tested in mouse RAW 264.7 cells; note: potency is the fitted concentration of half-maximal effect; % is set by controls: 0 for no effect and ±100 for the full control effect; nearly all actives have a fitted effect of over 55% in size
TSG101-PTAP inh: blocks PTAP/TSG101 interaction to inhibit HIV-1 budding | Potency, µM (series often up to 115 µM), for the others: top-dose activity change, negative = inhibition, hits mostly inhibitors | Q99816 | Fluorescence polarization, FITC-PTAP peptide / Tsg101 binding | 340,000 tested, under 10 active | AID 493005; active = well fitted inhibition curve with a large enough effect in the main read-out, with a control signal flat, not every such curve was filed as active; inconclusive = small, poorly fitted or top-dose-only effect, or effect the other way, or a change in a side signal; inactive = no such curve, though single readings can be large or run the other way; note: potency is the fitted concentration of half-maximal effect; % of control where 0% means no effect
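Steps: Tsg101 binding domain dispensed (10 uM final), compounds pinned in DMSO, FITC-labeled PTAP-motif peptide added (50 nM final); after 20 min binding at room temperature, polarization measured.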
PLK1 PBD inh: blocks phosphopeptide binding to human PLK1 polo-box domain; Potency, µM, inactives show max response, negative = inhibition, hits mostly inhibitors; 2.8% of 360,000 active; AID 720504; P53350; Plk1 PBD binding of FITC phosphopeptide, fluorescence polarization; note: potency is the fitted concentration of half-maximal effect; series mostly up to about 57 µM; % is set by controls: 0 for no effect and ±100 for the full control effect; nearly all actives have a fitted effect of over 65% in size
Target sequence (P53350 whole entry, looked up, the tested form may be a part): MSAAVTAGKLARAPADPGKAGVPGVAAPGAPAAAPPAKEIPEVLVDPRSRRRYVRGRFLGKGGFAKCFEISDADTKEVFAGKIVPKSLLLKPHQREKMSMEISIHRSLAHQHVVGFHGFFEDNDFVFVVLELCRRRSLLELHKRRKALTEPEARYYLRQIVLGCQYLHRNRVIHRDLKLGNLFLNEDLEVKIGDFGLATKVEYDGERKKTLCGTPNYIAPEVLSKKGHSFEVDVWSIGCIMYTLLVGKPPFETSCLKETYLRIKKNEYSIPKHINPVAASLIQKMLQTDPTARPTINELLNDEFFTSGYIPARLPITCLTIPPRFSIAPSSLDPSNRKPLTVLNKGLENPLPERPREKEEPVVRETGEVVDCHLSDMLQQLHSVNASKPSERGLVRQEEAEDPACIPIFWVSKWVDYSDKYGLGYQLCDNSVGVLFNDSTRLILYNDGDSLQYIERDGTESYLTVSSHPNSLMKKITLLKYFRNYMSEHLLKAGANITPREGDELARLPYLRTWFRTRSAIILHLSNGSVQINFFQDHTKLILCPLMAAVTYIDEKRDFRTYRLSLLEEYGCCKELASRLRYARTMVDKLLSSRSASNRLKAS
VDR inh: blocks the human vitamin D receptor. AID 504847. Potency, µM, inactives show max response, negative = inhibition, usual class: inhibitors. 0.93% of 400,000 active. P11473. VDR-SRC2-3 peptide fluorescence polarization, 2 h; note: potency is the fitted concentration of half-maximal effect; % is set by controls: 0 for no effect and ±100 for the full control effect
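FP read-out; VDR + SRC2-3 coactivator peptide; 23 nl compound by pintool; 2 h RT incubation; reagents held at 4 deg C, protected from light.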
Starred values were filed as active, the others as inactive; ? = inconclusive; · = no result shown. The list is not random: actives were taken first. Their share in the collection is about 3.1%. Unless noted, calls come from the whole dose curve; as a rule, active = well fitted curve in the direction sought with a large enough effect; inconclusive = small, poorly fitted or top-dose-only effect, or another doubt; inactive = no such curve, though single readings can be large; an effect the other way counts as inactive or inconclusive.

SMILES	TSHR antag	uPA generation	TSG101-PTAP inh	PLK1 PBD inh	VDR inh
CCn1c(=S)[nH]c2cc(Cl)ccc21	20	-14%	1%	-9%	-4%
CCc1c(-c2ccc(Br)cc2)ncn1Cc1cccc(-c2ccccc2)c1	·	·	·	-13%	·
C[C@H](NC(=O)C1CC(=O)N(c2ccc3c(c2)OCO3)C1)C(=O)NC1CCCC1 (stereo partly drawn)	-2	5%	0%	27µM*	?
COc1ccccc1Cc1c(-c2ccc(Cl)cc2)nc2ccc(Br)cn12	·	·	·	3%	·
CCN(CC)CCCNC(=O)CCc1c(C)nc2c(c1C)c(=O)n(C)c(=O)n2C	·	·	·	·	-25%
O=C(O)COc1ccccc1/C=N/NC(=O)CNC(=O)c1ccc(F)cc1	8	3%	-1%	8.4µM*	?
CSc1ccccc1C(=O)Nc1cc2c(cc1C(=O)O)OCCCO2	9	·	0%	30µM*	-18%
CCNc1nc(C23CC4CC(CC(C4)C2)C3)cs1	-73*	-4%	-1%	-13%	5%
COc1ccc(-c2nc(N3CCN(S(=O)(=O)c4ccc(C)cc4)CC3)c3ccccc3n2)cc1	·	·	·	·	-10%
CC(=O)Oc1cc(O)c2c(=O)c(OC(C)=O)c(-c3ccc(OC(C)=O)c(OC(C)=O)c3)oc2c1	·	10µM*	2%	-17%	-25%
CCC1CCCCN1C(=O)CCCOc1ccccc1 (stereo not drawn)	-3	7%	-6%	3.4µM*	?
CCOC(=O)c1c(O)c(Cl)c(C)[nH]c1=O	9	2%	-3%	27µM*	5%
O=C(N/N=C/C=C\c1ccco1)c1ccccn1	-3	-7%	3%	?	79µM*
Cc1ccc(Nc2nc(-c3ccccc3)cs2)nc1	-44	10µM*	-1%	-3%	-12%
CC(C)CCNC(=O)c1ccc(NC(=O)C2=CSCCO2)cc1	-10	9%	1%	-4%	0%
CCOc1cc(/C=C2\C(=N)N3N=C(S(C)(=O)=O)SC3=NC2=O)ccc1OCCOc1cccc(OC)c1	-9	2%	-5%	27µM*	?
CC(C)CCC(O)(CCC(C)C)C(=O)NN1CCCCC1	35	2%	1%	6%	-1%
O=C(O)c1cccc(Cn2c(Cl)c(/C=N/NC(=O)c3ccccc3)sc2=O)c1	-1	-2%	-4%	-6%	-7%
COc1ccc2nc(C)cc(SCC(=O)NNC(=O)COc3ccccc3)c2c1	-7	-8%	-5%	-10%	-2%
CCN1CCN(C(c2cccc(OC)c2)c2sc3nc(C)nn3c2O)CC1 (stereo not drawn)	6	2%	0%	6%	-9%
COc1cccc(C(=O)NC(=S)Nc2ccc(Cl)c(C(=O)O)c2)c1	·	0%	-8%	-27%	-1%
COc1ccc(-c2csc(/C(C#N)=C\c3ccc(O)c([N+](=O)[O-])c3)n2)cc1OC	-72*	4%	-8%	27µM*	2%
Cn1sc2ccccc2c1=O	·	·	·	4.7µM*	·
COC(=O)COc1ccc(-c2nccc(-c3ccc(Br)cc3)n2)cc1	-4	-1%	1%	9.5µM*	28µM*
N=C1/C(=C/c2ccc(OCc3ccccc3F)cc2)C(=O)N=C2SC(CC(=O)N3CCOCC3)=NN12	-4	-4%	-5%	38µM*	-14%
SMILES	TSHR antag	uPA generation	TSG101-PTAP inh	PLK1 PBD inh	VDR inh
Cc1nc(-c2ccccc2)sc1CCNC(=O)c1ccco1	·	·	·	·	6%
O=c1oc2c(CN3CCCCC3)c(O)ccc2cc1-c1nc2ccccc2[nH]1	-14	·	?	27µM*	4%
CCC(=O)Nc1ccccc1-c1nc2ccccc2n(CC(=O)Nc2ccccc2OC)c1=O	·	·	·	·	5%
NC(=O)c1ccc(-n2nnnc2Oc2ccccc2)cc1	3	2%	1%	24µM*	-21%
CC1CC(C)CN(C(=O)Cn2ncc3c([nH]c4ccccc43)c2=O)C1 (stereo not drawn)	9	-27%	2%	24µM*	-24%
C[C@@H](C(=O)O)c1ccc(N2Cc3ccccc3C2=O)cc1	·	·	·	·	8%
CC(C)C(NS(=O)(=O)c1ccc2c(c1)OCCCO2)C(=O)O (stereo not drawn)	3	-4%	-13%	24µM*	45µM*
COc1cc(CN2C[C@@H](CO)O[C@@H](n3cnc4c(N5CCN(c6ccccc6)CC5)ncnc43)C2)cc(OC)c1OC	·	·	·	-14%	·
COc1cc(CCc2ccccc2)c(C(=O)O)c(O)c1CC=C(C)C	·	-5%	-8%	27µM*	-10%
Cc1ccc(OCc2cc(C(=O)N3CCN(CC(=O)NC(C)C)CC3)no2)cn1	-2	-1%	-3%	27µM*	-17%
CCOC(=O)C1=C(O)c2ccccc2C(=O)/C1=C\c1ccc(C)cc1	-13	-9%	-6%	0.67µM*	?
CCc1nnc(NC(=O)c2ccc(S(=O)(=O)N3CCCC3)cc2)s1	-3	2%	0%	0%	6%
O=C1/C(=C/c2cccs2)SC(=S)N1NS(=O)(=O)c1ccccc1	2	-4%	-3%	-28%	4%
O=C1C(=O)N(CCCN2CCOCC2)C(c2ccc(Cl)cc2)/C1=C(\O)c1ccc2c(c1)OCCO2 (stereo not drawn)	-5	-3%	-7%	24µM*	?
COc1ccc(OCC(=O)Nc2ccc3c(c2)nc(CCN2CCN(C)CC2)n3C)cc1	23	-4%	0%	24µM*	?
CCOC(=O)c1sc(NC(=O)CSc2n[nH]c(-c3ccncc3)n2)c(C#N)c1C	-75*	2%	-8%	-4%	2%
S=C(NNC(=S)Nc1ccc(Cl)cc1)NNc1ccccc1	·	·	·	7.5µM*	·
CCN(CC)c1ccc(NC(=O)Nc2ccc(C(C)=O)cc2)cc1	-2	-1%	-1%	-8%	-13%
Cc1[nH]n(-c2ccccc2)c(=S)c1C=NCCCN=Cc1c(C)[nH]n(-c2ccccc2)c1=S	33	-14%	-4%	17µM*	?
O=S(=O)(c1ccccc1)n1nc(-c2ccc(Cl)cc2)nc1NCc1ccc(F)cc1	·	·	·	·	-17%
CC(=O)N1c2ccc(S(=O)(=O)N3CCCCC3)cc2CC1C(=O)NCc1ccc(N(C)C)cc1 (stereo not drawn)	-1	-8%	0%	21µM*	-23%
O=C1c2ccc3c4c(ccc(c24)C(=O)N1CCCCO)C(=O)N(CCCCO)C3=O	-15	2.5µM*	-6%	-5%	-13%
O=[N+]([O-])c1cccnc1S(=O)(=O)c1ccccc1	12	-19%	-7%	-23%	?
O=C(COC(=O)C1CC1)Nc1ccc(Cl)cc1Cl	-2	6%	-3%	1%	11%
OCC(O)C(O)C(O)C(O)C(O)CO (stereo not drawn)	·	·	·	·	5%
SMILES	TSHR antag	uPA generation	TSG101-PTAP inh	PLK1 PBD inh	VDR inh
O=C(Oc1coc(CSc2ncccn2)cc1=O)c1cccc([N+](=O)[O-])c1	-5	2%	-4%	?	-9%
O=C(NNc1ccc([N+](=O)[O-])cc1)c1ccccc1Cl	-10	-5%	1%	-15%	3%
Nc1cc(C(F)(F)F)ccc1S(=O)(=O)Nc1cccc2c1NCCC2	·	·	·	·	-7%
CN(C)S(=O)(=O)c1ccc(Cl)c(NC(=O)CN2C(=O)NC(C)(C3CC3)C2=O)c1 (stereo not drawn)	18	5.6µM*	-1%	2%	-17%
COC(=O)c1cccnc1-n1c(=O)c2cccnc2n(CC(=O)Nc2cccc(C(F)(F)F)c2)c1=O	·	·	·	·	8%
Cc1ccc(OCc2nc(-c3ccccc3)no2)cc1	-6	-4%	-4%	12µM*	?

High-throughput results deposited in PubChem by National Center for Advancing Translational Sciences (NCATS).
